HSF-1 act: increases HSF-1 driven luciferase reporter signal; NIH3T3-HGL HSF-1 luciferase reporter, MG132, 8 h; 100% = twice DMSO control signal; activation, % at 9 µM; actives 1.7% (n = 300,000); AID 504408;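 active = mean replicate activation of at least 50% with a set share of replicates each reaching 50%; inconclusive = only one of those two conditions met; inactive = mean below 50% and too few replicates reaching it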
MPTP block: inhibitors of mitochondrial permeability transition pore. isolated mouse mitochondria, Ca2+ swelling absorbance, 30 min. inhibition, % at 10 µM. actives 1.4% (n = 360,000). AID 602449;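 active = inhibition of 50% or more, scaled per plate between neutral and stimulator controls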
dFosB act: mouse delta FosB homodimer activation | P13346 | purified delta FosB, TAMRA-CDK5 oligo fluorescence polarization; percent of positive-control signal above neutral wells | AID 493131 | activation, % at 25 µM | actives 0.99% (n = 340,000);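 active = mean activation above about 17%, with every replicate also reaching it, limit read from the data, passing the limit was not always enough; inconclusive = only one of the two conditions met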
Target sequence (P13346 whole entry, looked up): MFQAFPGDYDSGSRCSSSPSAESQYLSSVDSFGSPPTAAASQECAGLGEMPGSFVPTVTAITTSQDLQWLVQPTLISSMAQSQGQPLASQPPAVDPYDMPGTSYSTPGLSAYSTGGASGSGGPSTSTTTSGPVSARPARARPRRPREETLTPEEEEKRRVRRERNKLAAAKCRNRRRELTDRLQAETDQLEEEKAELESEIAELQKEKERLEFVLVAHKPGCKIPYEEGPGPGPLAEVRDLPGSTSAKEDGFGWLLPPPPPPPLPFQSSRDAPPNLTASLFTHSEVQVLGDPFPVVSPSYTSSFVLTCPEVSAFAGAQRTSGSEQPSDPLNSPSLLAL
HSP90 refold inh: inhibitors of HSP90 luciferase refolding in rabbit reticulocyte lysate. luciferase refolding luminescence, 3 h. inhibition, % at 5.6 µM. actives 0.91% (n = 290,000);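 active = inhibition above the screen-wide mean plus 3 SD, computed separately per campaign, cut at about 16% in these data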;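 also: inhibitors lower the luminescence because luciferase stays unfolded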
Platelet DG rel: platelet dense granule release activity; human platelet-rich plasma, SFLLRN dense granule ATP release, luminescence; inhibition, %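 (compounds screened at 7.5 µM in platelet-rich plasma)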; actives 0.22% (n = 300,000); AID 1663;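 active = mean replicate score, as percent of positive control, at or above 50; inconclusive = mean below 50 but at least one replicate at or above 50; inactive = mean and every replicate below 50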
HSF1 inhib: HSF1 inhibition | actives 0.77% (n = 300,000) | NIH3T3-HGL HSE-luciferase, MG132-induced, luminescence 8 h; hits give low values | AID 2098 | activity change, negative = inhibition, % at 7.5 µM (by protocol);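 active = more than half of replicate wells show activity change below -50%, luminescence cut by over half; inconclusive = some wells, but at most half, below -50%; inactive = no replicate well below -50%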;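 also: luciferase reports HSF-1 transcriptional activity via heat shock element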
Rh123 counter: mitochondrial membrane potential, counter-screen. actives 78% (n = 5,000). AID 624504. shares compounds with MPTP block. inhibition, % at 10 µM. isolated mitochondria, Rhodamine 123 fluorescence; in the data active = inhibition above about 22%
MPTP abs DR: dose response confirmation of mitochondrial permeability transition pore inhibitors; shares compounds with MPTP block; isolated mitochondria swelling, absorbance; IC50, µM; actives 58% (n = 780); AID 651561; in the data active = IC50 below about 20 µM
MPTP cs DR: counter-screen for mitochondrial permeability transition pore inhibitors, dose response. shares compounds with MPTP block. IC50, µM. actives 49% (n = 780). isolated mitochondria counterscreen, fluorescence read-out; in the data active = IC50 below about 80 µM
Of the large screens only hits and unclear results are named; the others gave an inactive call (follow-up assays come after a bar, where shown). In the library only some 4.9% were active in any assay of this set; here they are far more common.

O=C(Cn1cnc2ccc(Cl)cc2c1=O)c1cccs1	none
Cc1cc(C)c2nc(N3CCCC(C(=O)NCCCN4CCOCC4)C3)sc2c1 (stereo unspecified)	none
O=C(NC(=S)NCCC1=CCCCC1)c1cncc(Br)c1	HSF1 inhib inconclusive
CC1CCCCCCC1OC(=O)c1ccccc1C(=O)O (stereo unspecified)	none (no result: HSF-1 act, HSP90 refold inh, Platelet DG rel, HSF1 inhib)
COc1ccc(-c2csc(Nc3cccc(C)n3)n2)cc1	none
Cc1sc2ncnc(NCC3COc4ccccc4O3)c2c1C (stereo unspecified)	MPTP block 100.4 | Rh123 counter 94.6
CNCCCC1Sc2ccccc2Oc2ccccc21 (stereo unspecified)	MPTP block 79 | Rh123 counter inactive | MPTP abs DR 5.1 | MPTP cs DR inactive
Oc1ccc(-c2cn3c(n2)SCC3)cc1	none
O=C(Nc1cccc(C(F)(F)F)c1)NC1CCCCC1	MPTP block 93 | Rh123 counter 119
CS(=O)(=O)N(Cc1ccc(Cl)cc1)c1ccc(C(=O)NCc2ccccn2)cc1	none
O=C(c1cc2sccc2n1Cc1ccccc1)N1CCN(c2nc3ccccc3s2)CC1	MPTP block 102 | Rh123 counter 102
O=C(Nc1ccc(Nc2ccccc2)cc1)c1ccc(Cl)c([N+](=O)[O-])c1	MPTP block 66.7 | Rh123 counter 64.1
O=C(c1cc(-c2ccc(Cl)cc2)on1)N1CCOCC1	none
CCOC(=O)c1cc2c(C)n(-c3ccc(OCC)cc3)c(C)c2ccc1=O	none
Cc1sc2ncnc(NCC(C)(C)N3CCOCC3)c2c1C	MPTP block 80.2 | Rh123 counter 84.1
OCCN1CCN(CC/C=C2/c3ccccc3Sc3ccc(Cl)cc32)CC1	MPTP block 94, dFosB act 17 (no result: HSF-1 act, HSP90 refold inh, Platelet DG rel, HSF1 inhib) | Rh123 counter inactive
O=C(Nc1cccc(Cl)c1)NC1CC2CCC1C2 (stereo unspecified)	MPTP block 55 | Rh123 counter 84
C[C@@H](CSc1ccccc1)CN1CC[C@H](O)CCC1=O	none
COc1ccc2[nH]c(CN3CCC(CO)(CCOc4ccccc4)CC3)c(C)c2c1	MPTP block 66.5 | Rh123 counter inactive | MPTP abs DR 5.83 | MPTP cs DR inactive
O=Cc1ccc(OCC(=O)NCC2CCCO2)cc1 (stereo unspecified)	MPTP block 64 | Rh123 counter inactive | MPTP abs DR inactive | MPTP cs DR inactive
O=C(Cn1cc(C(F)(F)F)ccc1=O)NC1CCCC1	none (no result: HSF-1 act, HSP90 refold inh, Platelet DG rel, HSF1 inhib)
Cc1csc2ncnc(NCCc3ccccn3)c12	MPTP block 87 | Rh123 counter 70
O=C1CNC(=S)N1Cc1ccccc1Cl	none
C=CCc1cccc(/C=N/NC(=O)CCCNc2ccc(C)cc2)c1O	MPTP block 54 | Rh123 counter 30
CCOC(=O)CCc1nc2ccccc2[nH]1	none
CCCCCCCCCCCCCCCCn1cc[n+](C)c1	MPTP block 58 | Rh123 counter 99
NCCCCCCNS(=O)(=O)c1cccc2c(Cl)cccc12	MPTP block 108.1 (no result: HSP90 refold inh) | Rh123 counter inactive | MPTP abs DR 7.44 | MPTP cs DR 46.5
COc1ccc(Cl)cc1NC(=S)NC1CCCC1	none
CCN(CC)CCN(C(=O)/C=C/c1cccs1)c1nc2ccc(Cl)cc2s1	none
COc1cccc(NC(=S)NC2CC(C)CC(C)(C)C2)c1 (stereo unspecified)	MPTP block 64 (no result: HSF-1 act, dFosB act, HSP90 refold inh, Platelet DG rel, HSF1 inhib) | Rh123 counter 93
Cc1ccc(NC2=CC(=O)CC(C)(C)C2)c(N)c1	none
O=C(COC(=O)C1CC2C=CC1C2)Nc1cccc(S(=O)(=O)N2CCCCC2)c1 (stereo unspecified)	MPTP block 58.8 | Rh123 counter 37.5
CC1=CC(=O)Nc2cncnc2N1	none (no result: HSF-1 act, HSP90 refold inh, Platelet DG rel, HSF1 inhib)
COc1ccc(S(=O)(=O)N2CCOCC2)cc1NC(=O)CCOc1ccc(C(C)(C)C)cc1	none (no result: HSF-1 act, HSP90 refold inh, Platelet DG rel, HSF1 inhib)
CN(C)c1ccc(/C=C/c2ccc3ccccc3[n+]2C)cc1	MPTP block 109, dFosB act 96 | Rh123 counter 68
CC(C)c1nc(SCc2c(F)cccc2Cl)c2c(=O)n(C)c(=O)n(C)c2n1	MPTP block 94.2, HSF1 inhib -67.1 | Rh123 counter inactive | MPTP abs DR inactive | MPTP cs DR inactive
CC(=O)Nc1ccc(C(=O)c2ccccc2)cc1	none
Cc1csc2c(N3CCN(C(=O)Nc4ccc(OC(F)(F)F)cc4)CC3)ncnc12	MPTP block 88.8 | Rh123 counter 72.4
CCOc1ccccc1NC(=O)c1nc(-c2ccccc2)oc1C	none
CCNC(=S)Nc1ccc(Cl)c(C(F)(F)F)c1	MPTP block 90.6 | Rh123 counter 95.0
Cc1ccc(NC(=O)c2cc(S(=O)(=O)N3CCc4ccccc43)cn2C)cc1C	none
c1ccc(COc2ccc(OCCCNC3CCCC3)cc2)cc1	MPTP block 90 | Rh123 counter inactive | MPTP abs DR 3.1 | MPTP cs DR 43
Cc1cccc2sc(N(CCCN3CCOCC3)C(=O)CS(=O)(=O)c3ccc(F)cc3)nc12	none (no result: HSP90 refold inh)
O=C(O)c1cc(S(=O)(=O)Nc2cc(Cl)ccc2Oc2ccccc2)ccc1O	MPTP block 72 (no result: HSF-1 act, HSP90 refold inh, Platelet DG rel, HSF1 inhib) | Rh123 counter 86
O=C(c1ccccc1NS(=O)(=O)c1cccc([N+](=O)[O-])c1)N1CCCC1	none
COc1ccc(CCNc2c(C)c(C)nc3ncnn23)cc1	MPTP block 74.5 | Rh123 counter 82.5
CC(C)(C)NS(=O)(=O)c1cc(C(=O)Nc2sccc2C#N)ccc1Cl	MPTP block 75.2 | Rh123 counter 57.0
COc1cc(CNCc2ccc(SC)cc2)cc(OC)c1	MPTP block 56.1 | Rh123 counter inactive | MPTP abs DR 11.3 | MPTP cs DR 17.8
Cc1ccc(C2=C(O)C(=O)C(c3ccc(C)cc3)=C(O)C2=O)cc1	MPTP block 56 (no result: HSF-1 act, HSP90 refold inh, Platelet DG rel, HSF1 inhib) | Rh123 counter inactive | MPTP abs DR 14 | MPTP cs DR <2.5
COc1ccc(OCc2cc(-c3ccc(Cl)cc3)no2)cc1	none
O=[N+]([O-])c1cccc(-c2nc(-c3cccs3)c(-c3cccs3)[nH]2)c1	MPTP block 103.8 | Rh123 counter 53.1
COCC1CCCN(C(=O)c2cc(COc3ccc4ncccc4c3)on2)C1 (stereo unspecified)	MPTP block 95.1 | Rh123 counter 96.9
CC1(C)SC(=S)N(NC(=O)Nc2ccccc2)C1N(O)C(=O)Nc1cccc2ccccc12 (stereo unspecified)	MPTP block 71.9 | Rh123 counter 69.0
CCC(O)C1CCN(C(=O)c2cc(COc3ccc4ncccc4c3)on2)CC1 (stereo unspecified)	MPTP block 91.9 | Rh123 counter 102.2
